The full ranking holds about 33,000 sequences; the median of “normalized occupancy” is about 0.075, and the highest 2% start at about 0.095. The sample holds the highest values, similar sequences and a random draw of the others, so the mix is not that of the screen.

Sequence of MaxL homodimer (P61244 whole entry): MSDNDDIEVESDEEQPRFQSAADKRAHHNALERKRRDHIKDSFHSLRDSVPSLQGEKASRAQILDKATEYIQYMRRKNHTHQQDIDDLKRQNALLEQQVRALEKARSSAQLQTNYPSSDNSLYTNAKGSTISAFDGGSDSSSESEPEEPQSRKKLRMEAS

The assay has as its target MaxL homodimer (Homo sapiens, UniProt P61244 1-160). Description: universal protein-binding microarray (PBM); PBS-based mixture, 10 nM His-tagged protein dimer, 2% milk, 200 ng/uL BSA, 50 ng/uL salmon testes DNA, 0.02% TX-100; detection with Alexa 488 anti-His antibody;; high values mean tight binding. Particulars: protein: recombinant; tags: C-terminal His-tag (pET21a); chain copies: 2; dsDNA, one strand shown. The method, boiled down:
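A His-tagged protein dimer at 10 nM was incubated on Agilent 4 x 44 K arrays of the 'all 10-mer' universal design, then labelled with 10 ng/μL fluorophore-conjugated anti-His antibody and scanned on a GenePix 4400A. A fluorescence intensity was assigned to each 8-mer. Binding occupancy is each such intensity normalised to that of the highest-ranked one.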
With ACCAGAAC, the binding signal stood at 0.0763 normalized occupancy.
Next, GCTTAGAC: 0.0762 normalized occupancy; CTACAGAG: 0.0735 normalized occupancy; AAACGCGA: 0.0771 normalized occupancy.
Then AAGGTGGC, with 0.0758 normalized occupancy; and ACACGTGG, with 0.852 normalized occupancy; and ACATGGTA, with 0.104 normalized occupancy.
Then GAGTGAGA, with 0.0795 normalized occupancy.
As to GAAGCATC, the binding signal stood at 0.076 normalized occupancy.
Consider GTTAGACA, for which the binding signal was found to be 0.0808 normalized occupancy.
For the sequence ACGGGTGA, the binding signal is 0.0801 normalized occupancy.
Next, ATGAAGGG: 0.0755 normalized occupancy; ATCCACAA: 0.077 normalized occupancy; GACGCTTA: 0.0768 normalized occupancy.
Then GGACATGA, with 0.0803 normalized occupancy; and ACACACGA, with 0.0911 normalized occupancy; and AGGCACCT, with 0.078 normalized occupancy.
Then ACGTAGGC, with 0.0765 normalized occupancy; and GAGATGCC, with 0.0786 normalized occupancy.
For CCTATTAA, the binding signal stood at 0.0743 normalized occupancy.
Next, GACGAGAC: 0.0761 normalized occupancy; AGATGCTG: 0.078 normalized occupancy.
Then CAGGTGTA, with 0.0957 normalized occupancy; and CATGCGGC, with 0.121 normalized occupancy.
Regarding AATCGTGG, the binding signal was 0.0832 normalized occupancy.
Next, CTCATGAA: 0.0856 normalized occupancy.
With CCTCGTTA, the binding signal came to 0.0752 normalized occupancy.
Then CATATGGA, with 0.095 normalized occupancy; and AACCCATG, with 0.0961 normalized occupancy.
Turning to GCTAAATA, the binding signal came out at 0.079 normalized occupancy.
Next, ATGTGGTA: 0.0922 normalized occupancy; CTGGTCGC: 0.0732 normalized occupancy.
Next, AGCAGATC: 0.077 normalized occupancy; GTTGAGAA: 0.076 normalized occupancy; ATTCGAGG: 0.0723 normalized occupancy.
Then ATATGTGA, with 0.0878 normalized occupancy.
For CGTAATTC, the binding signal was found to be 0.0757 normalized occupancy.
Next, CTAATATA: 0.0824 normalized occupancy.
Next, TACTAATA: 0.0814 normalized occupancy; CAAATGCA: 0.0784 normalized occupancy; ACATGATA: 0.0928 normalized occupancy.
Then AACGTGGC, with 0.107 normalized occupancy; and AATCACTA, with 0.0729 normalized occupancy; and CACGTGCC, with 0.521 normalized occupancy.
AATGCGGA: the binding signal came to 0.0802 normalized occupancy.
Next, CATCCCCG: 0.0773 normalized occupancy.
Then CCAACAAG, with 0.0776 normalized occupancy; and CCCGTGGC, with 0.0811 normalized occupancy; and CCACACGG, with 0.0835 normalized occupancy.
Next, AGCATCCG: 0.0757 normalized occupancy; ACATGGAT: 0.101 normalized occupancy; CAACGTTG: 0.083 normalized occupancy.
As for CTTATTAC, the binding signal worked out at 0.0796 normalized occupancy.
Then ATGGAGAA, with 0.0775 normalized occupancy.
Next, GCATGAGA: 0.0947 normalized occupancy.
Then AACGCATT, with 0.0767 normalized occupancy; and AGTTTACA, with 0.0773 normalized occupancy.
Regarding CCATATCG, the binding signal was 0.083 normalized occupancy.
Next, ACATCAGT: 0.0736 normalized occupancy.
Next, CACGTTCG: 0.0852 normalized occupancy.
Next, AGCATCCT: 0.0767 normalized occupancy; ACGGCATA: 0.0754 normalized occupancy; ACGCATAG: 0.0818 normalized occupancy.
For the sequence CCGAATGA, the binding signal turned out to be 0.0745 normalized occupancy.
Next, CTACGTGC: 0.0865 normalized occupancy.
Next, ATGGCATA: 0.085 normalized occupancy; CACCCATA: 0.0892 normalized occupancy; GTATGATA: 0.0877 normalized occupancy.
Take CTCAACCC: the binding signal came out at 0.072 normalized occupancy.
Next, CAACCGTA: 0.0753 normalized occupancy.
Next, AAAGGACT: 0.076 normalized occupancy; ATCCACAT: 0.0977 normalized occupancy.
In the case of ACGCGCGT, the binding signal turned out to be 0.0896 normalized occupancy.
Take ACCCACCA: the binding signal is 0.088 normalized occupancy.
For AGCATCTC, the binding signal stood at 0.0746 normalized occupancy.
Next, AAGCAGTA: 0.0725 normalized occupancy.
Next, CACACGCA: 0.0865 normalized occupancy.
Turning to CCTCGTGA, the binding signal is 0.125 normalized occupancy.
In the case of CAGCGTGC, the binding signal came to 0.118 normalized occupancy.
AACATGTA: the binding signal was determined as 0.0923 normalized occupancy.
As to ACACGCGG, the binding signal stood at 0.143 normalized occupancy.
Then CCTACAGG, with 0.0722 normalized occupancy; and ACGTGCGA, with 0.093 normalized occupancy; and GGCGTGAC, with 0.0927 normalized occupancy.
Then AACACGCT, with 0.0974 normalized occupancy; and CTTTGACC, with 0.0868 normalized occupancy.
Take GTCACCTA: the binding signal was found to be 0.0725 normalized occupancy.
Next, CCGTGGTC: 0.074 normalized occupancy; ACACGTGA: 0.383 normalized occupancy.
Then AAGCATAC, with 0.0751 normalized occupancy; and CTTGGTCC, with 0.0723 normalized occupancy.
Consider AAGTGAGG, for which the binding signal is 0.0763 normalized occupancy.
As for CCAAACGC, the binding signal was found to be 0.073 normalized occupancy.
Next, CTCAATCA: 0.0801 normalized occupancy.
Turning to CATTCGCA, the binding signal was found to be 0.078 normalized occupancy.
Next, ATCGCGTA: 0.0764 normalized occupancy; CATGTGAC: 0.168 normalized occupancy; GAATGTGA: 0.0817 normalized occupancy.
For the sequence GTCATCGA, the binding signal worked out at 0.0798 normalized occupancy.
Then AGTTTTAT, with 0.0775 normalized occupancy; and CCACGCTA, with 0.0973 normalized occupancy; and AACGAGTG, with 0.0753 normalized occupancy.
Then CCGTGTGC, with 0.0858 normalized occupancy; and CTCGTGCC, with 0.0909 normalized occupancy.
Next, AATATAAG: 0.0817 normalized occupancy; GGTCGGAC: 0.0772 normalized occupancy.
With ATCGCGTC, the binding signal is 0.0719 normalized occupancy.
Then CACACGAC, with 0.0877 normalized occupancy; and CACAATGG, with 0.0783 normalized occupancy.
Next, CGCGACGA: 0.0728 normalized occupancy; AGAGCATC: 0.0755 normalized occupancy.
Then AGTCACGG, with 0.0774 normalized occupancy.
Regarding CCGCCCTA, the binding signal turned out to be 0.0723 normalized occupancy.
Then ACATGGCC, with 0.0878 normalized occupancy.
Next, CTATTAAC: 0.0779 normalized occupancy; CAAATGCC: 0.0743 normalized occupancy; CTATGCGC: 0.075 normalized occupancy.
Next, CCGTGCAA: 0.078 normalized occupancy; AACGTTGG: 0.0767 normalized occupancy; CGTGCGCA: 0.0967 normalized occupancy.
With CAAAATTG, the binding signal came to 0.0748 normalized occupancy.
Next, CCTACAGC: 0.0762 normalized occupancy; AACGTATA: 0.0869 normalized occupancy.
Consider CCCCACGA, for which the binding signal was found to be 0.0848 normalized occupancy.
Then GTCATGAC, with 0.0806 normalized occupancy; and AACAAGCC, with 0.0718 normalized occupancy.
Then TACCTTAA, with 0.072 normalized occupancy.
ATGTGCAA: the binding signal is 0.0875 normalized occupancy.
Then ATTCCACG, with 0.0964 normalized occupancy.
Then CAGGTGAC, with 0.0878 normalized occupancy; and CCGTGGCA, with 0.077 normalized occupancy; and ACGTGAAA, with 0.097 normalized occupancy.
Then CCCGTGAG, with 0.0759 normalized occupancy; and CCCTAAAA, with 0.076 normalized occupancy; and AGCCACGC, with 0.109 normalized occupancy.
In the case of AATTGCCA, the binding signal was found to be 0.0744 normalized occupancy.
Next, CACGTGTC: 0.574 normalized occupancy; AATGAGGG: 0.0862 normalized occupancy; CATGAGGG: 0.109 normalized occupancy.
Then CGCCTCTC, with 0.0756 normalized occupancy.
In the case of GGTCTTTA, the binding signal was 0.0763 normalized occupancy.
Regarding AGCATACA, the binding signal stood at 0.087 normalized occupancy.
Next, ACGCCATA: 0.0812 normalized occupancy; CACGCCTA: 0.0938 normalized occupancy; CAGCGTGA: 0.104 normalized occupancy.
Next, CTGACCTC: 0.0774 normalized occupancy; CATCACGA: 0.0811 normalized occupancy; CACGCGGA: 0.15 normalized occupancy.
Next, ACACGAGA: 0.0977 normalized occupancy; CTTTACCA: 0.0764 normalized occupancy.
Consider AATGAGTA, for which the binding signal was found to be 0.077 normalized occupancy.
Then ACTGCGGA, with 0.0741 normalized occupancy.
Next, CGGTAGCA: 0.0827 normalized occupancy.
Take AAAAACCA: the binding signal was 0.0806 normalized occupancy.
Next, CCATGGGG: 0.0949 normalized occupancy; GATTCACC: 0.0757 normalized occupancy; AGTGTGTG: 0.0828 normalized occupancy.
Then CGCGTGAC, with 0.134 normalized occupancy.
Then CATGCGAG, with 0.0975 normalized occupancy; and ATACGCAG, with 0.0734 normalized occupancy; and AACACGAT, with 0.0845 normalized occupancy.
As for GCAATCTA, the binding signal is 0.0722 normalized occupancy.
For the sequence ACGCGCGG, the binding signal stood at 0.0929 normalized occupancy.
For the sequence ATGCCACG, the binding signal amounted to 0.101 normalized occupancy.
Next, CCTTAACA: 0.0794 normalized occupancy; TAACCACA: 0.0809 normalized occupancy; ACGCCATG: 0.102 normalized occupancy.
Then CCCCAAAA, with 0.0734 normalized occupancy; and CCATATGC, with 0.1 normalized occupancy; and AGCATTCC, with 0.0752 normalized occupancy.
Next, GATGTGGA: 0.0847 normalized occupancy; AGCGTGAA: 0.0854 normalized occupancy.

The values above are taken from article PMC4242493, “Sequence specificity incompletely defines the genome-wide occupancy of Myc”.
